Bioassay records (PubChem BioAssay)
Pemphigus Ab inh = human desmoglein-3 autoantibody binding inhibition. hit rate 0.48% among 310,000. P32926. DSG3-coupled beads, scFv-anti-DSG3-GFP binding, flow cytometry; hits give low values. binding (percent of control), % at 10 µM. AID 588358;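 active = binding more than 3 SD below its plate's average and above zero; inconclusive = below that plate limit but binding exactly zero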;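 note: hits lower antibody fragment binding to DSG3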
NTR1 agonist = agonists of human neurotensin receptor NTR1 | P30989 | NTR1-U2OS beta-arrestin-GFP spot imaging, agonist mode | activation, % at 20 µM | hit rate 0.17% among 330,000 | AID 493036;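 active = activation at or above 40% of the spot to cytoplasm intensity ratio, with at least 20 cells analyzed; inconclusive = wells under 20 cells, flagged as cytotoxic or low count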
AI-2 QS modul = modulators of Vibrio harveyi AI-2 quorum sensing system. Vibrio harveyi JMH597 AI-2 luminescence/OD600 ratio, 9 h; hits give low values; strain lacks LuxN and CqsS sensors; 0 = neutral-control median. activity change, % at 7.5 µM. hit rate 0.4% among 300,000; in the data active = activity change below about -75%, passing the limit was not always enough; inconclusive = no clear call, values can overlap the other calls;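 note: luminescence divided by OD600 gain over 9 h not by final OD600 alone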
VLA-4 inh = inhibition in a human VLA-4 binding assay; P13612; VLA-4 expressing cells, ligand binding flow cytometry; inhibition, % (about 7 µM as worked out from the volumes in the protocol); hit rate 0.2% among 330,000; AID 2557; in the data active = inhibition above about 50%
Target sequence (P13612 whole entry, looked up): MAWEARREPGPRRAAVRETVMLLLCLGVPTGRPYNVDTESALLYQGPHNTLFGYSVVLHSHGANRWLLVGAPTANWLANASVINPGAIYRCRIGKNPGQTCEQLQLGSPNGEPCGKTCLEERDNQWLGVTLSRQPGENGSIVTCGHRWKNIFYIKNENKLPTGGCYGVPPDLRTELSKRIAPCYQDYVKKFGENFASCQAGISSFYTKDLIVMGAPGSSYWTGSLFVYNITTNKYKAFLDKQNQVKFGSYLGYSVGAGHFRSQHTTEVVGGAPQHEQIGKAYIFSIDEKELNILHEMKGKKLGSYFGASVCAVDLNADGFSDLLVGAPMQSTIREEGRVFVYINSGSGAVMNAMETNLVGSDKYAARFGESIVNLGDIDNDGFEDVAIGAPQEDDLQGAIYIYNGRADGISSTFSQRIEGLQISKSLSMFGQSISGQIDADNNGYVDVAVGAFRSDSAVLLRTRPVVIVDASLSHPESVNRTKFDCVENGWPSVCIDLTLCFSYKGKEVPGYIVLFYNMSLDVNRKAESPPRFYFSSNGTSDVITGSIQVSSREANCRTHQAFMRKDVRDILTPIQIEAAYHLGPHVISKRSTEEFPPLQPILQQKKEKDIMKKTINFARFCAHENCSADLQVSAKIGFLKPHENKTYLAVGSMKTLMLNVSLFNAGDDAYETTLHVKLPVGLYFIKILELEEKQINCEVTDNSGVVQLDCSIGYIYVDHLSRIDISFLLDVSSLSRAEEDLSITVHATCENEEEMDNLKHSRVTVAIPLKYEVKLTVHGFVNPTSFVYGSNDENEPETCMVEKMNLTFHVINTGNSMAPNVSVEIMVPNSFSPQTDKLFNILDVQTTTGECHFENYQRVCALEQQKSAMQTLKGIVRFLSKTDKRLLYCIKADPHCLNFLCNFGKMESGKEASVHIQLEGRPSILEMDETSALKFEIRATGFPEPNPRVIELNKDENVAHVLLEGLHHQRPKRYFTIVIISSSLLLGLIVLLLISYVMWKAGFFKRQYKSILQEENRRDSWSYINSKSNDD
VLA-4 allo CP = confirmation of allosteric modulators of human VLA-4 integrin. hit rate 2% among 1,300. inhibition, % at 6.7 µM. U937 cells, HUTS-21 LIBS mAb binding, flow cytometry; LDV ligand present at threefold Kd. shares compounds with VLA-4 inh; in the data active = inhibition above about 40%
Each line names hits and unclear results; the compound was inactive in the other large screens (follow-up assays come after a bar, where shown); ! = not confirmed by another sample. Compounds with a hit are over-represented: about 1.1% of the library has one in this group of screens.

Cc1c(O)ccc(NS(=O)(=O)c2ccccc2)c1C	none | VLA-4 allo CP inactive
O=C(c1ccco1)N1CCN(C(=O)c2cc(Cl)nc3ccccc23)CC1	none
Cc1ccc(NC(=O)c2ccc3nc(N4CCOCC4)sc3c2)c(Cl)c1	none | VLA-4 allo CP inactive
Cc1c(NC(=O)C2CCN(S(=O)(=O)c3ccc(Cl)cc3)CC2)c(=O)n(-c2ccccc2)n1C	none
CCOC(=O)c1ccc(NC(=O)CN(c2ccc(C)cc2)S(=O)(=O)c2c(C)nn(C)c2C)cc1	none | VLA-4 allo CP inactive
CC(=O)Nc1ccc(S(=O)(=O)Nc2nccc(C)n2)cc1	none | VLA-4 allo CP inactive
CC(C)C[C@@H](CN)NC(=O)c1nc[nH]c1C(=O)N[C@@H](C)C(=O)CNC[C@H](CC(C)C)NC(=O)c1nc[nH]c1C(=O)N[C@@H](Cc1ccccc1)C(=O)O	none (no result: NTR1 agonist, AI-2 QS modul, VLA-4 inh)
COc1ccc(/C=N/NC(=O)c2cccc(NC(C)=O)c2)c(C(=O)O)c1OC	none | VLA-4 allo CP inactive
O=C(NCc1cccc(F)c1)c1ccc2nc(N3CCOCC3)sc2c1	none | VLA-4 allo CP inactive
Cc1nc(NC(=O)COC(=O)C(NC(=O)c2ccco2)C(C)C)c(Cl)cc1Cl (stereo unspecified)	VLA-4 inh 52 | VLA-4 allo CP inactive
Cc1nc([N+](=O)[O-])c(NCCO)n1Cc1ccccc1	VLA-4 inh 54 | VLA-4 allo CP inactive
CCOC(=O)Cn1nnnc1CN(Cc1ccccc1)Cc1cc2cc(CC)ccc2[nH]c1=O	VLA-4 inh 70.8 | VLA-4 allo CP inactive
Nc1ccc(NS(=O)(=O)c2ccccc2)cc1	none | VLA-4 allo CP inactive
O=[N+]([O-])c1cccc(/C(=N/N=C/c2ccccc2Br)C23CN4CN(CN(C4)C2)C3)c1	none
Cc1ccc(NC(=O)Nc2c(Cl)cccc2Cl)cn1	none | VLA-4 allo CP inactive
COc1ccccc1NC(=O)C(C)NC(c1ccccc1)c1ccccc1 (stereo unspecified)	none
CCSc1nc2nccnc2c(=O)[nH]1	none (no result: NTR1 agonist, AI-2 QS modul, VLA-4 inh)
CCN(CC(=O)NCc1ccc(Cl)cc1)S(=O)(=O)c1ccc(NC(C)=O)cc1	none
O=C(Nc1ccc(OC(F)F)cc1)c1cc(S(=O)(=O)N2CCCCC2)ccc1N1CCOCC1	none (no result: AI-2 QS modul) | VLA-4 allo CP inactive
O=C(NNC(=O)c1ccccc1[N+](=O)[O-])c1csc(N2CCOCC2)n1	none (no result: AI-2 QS modul)
CC(=O)C(c1ccccc1)C(c1ccccc1)C(C)[N+](=O)[O-] (stereo unspecified)	none
Nc1cccc(S(=O)(=O)Nc2ccccc2)c1	none | VLA-4 allo CP inactive
COCCSc1ccccc1C(=O)N1CCc2ccccc2C1	VLA-4 inh 52 | VLA-4 allo CP inactive
O=C(Nc1ccccc1Cl)OCc1cncs1	none | VLA-4 allo CP inactive
COc1cc(NC(=O)C(c2ccccc2)c2ccccc2)c(C(=O)O)cc1OC	none | VLA-4 allo CP inactive
COc1ccccc1OCC(O)CN1CCN(CC(=O)Nc2c(C)cccc2C)CC1 (stereo unspecified)	VLA-4 inh 50.7! | VLA-4 allo CP inactive
COc1ccccc1-n1nnnc1SCC(=O)Nc1ccc(C)c(N)c1	VLA-4 inh 54 | VLA-4 allo CP inactive
O=C(CSc1nnc(Nc2ccccc2)s1)NN1C(=O)NC2(CCCCC2)C1=O	none | VLA-4 allo CP inactive
CC(C(=O)Nc1ccc(N2CCOCC2)cc1)N1C(=O)NC(C)(C)C1=O (stereo unspecified)	none (no result: AI-2 QS modul)
Cc1ccc(C)c(SCC(=O)OCC(=O)NCCNC(=O)COC(=O)CSc2cc(C)ccc2C)c1	none
Cc1cc(C)c(S(=O)(=O)c2ccc(F)cc2C)c(Cl)n1	none | VLA-4 allo CP inactive
Cc1cc(NC(=O)Nc2ccccc2F)ccc1Br	VLA-4 inh 66 | VLA-4 allo CP inactive
COc1cc(CCCN2CCNC[C@@H]2c2ccccc2)cc(OC)c1OC	none (no result: AI-2 QS modul)
Oc1ccc(NC(=S)Nc2ccccc2)cc1	none | VLA-4 allo CP inactive
CC(C)(C)c1nn(-c2ccccc2)c2[nH]c(=O)c(CNc3ccc4c(c3)OCCO4)cc12	none
COC(=O)c1sc2nc(N3CCCCC3)c3c(c2c1N)CCCC3	VLA-4 inh 89.8 | VLA-4 allo CP inactive
O=C(CNC(=O)c1cccs1)OCc1c(F)cccc1Cl	none
O=C(Cn1cnc([N+](=O)[O-])c1)Nc1ccc(F)c(Cl)c1	none (no result: VLA-4 inh)
COc1ccc(C(=O)C2CCCN(Cc3c[nH]c4ccccc34)C2)c(OC)c1 (stereo unspecified)	VLA-4 inh 55 | VLA-4 allo CP inactive
CCCc1ccc(OCc2ccc(C(=O)NCc3cccnc3)o2)c(OC)c1	VLA-4 inh 56 | VLA-4 allo CP inactive
COc1ccc(C(=O)C(/C=N/O)=N/Nc2ccc(F)cc2)cc1	none
O=C(NCCCn1ccnc1)C(=O)NCC(c1cccnc1)N1CCN(c2ccccc2)CC1 (stereo unspecified)	VLA-4 inh 57 | VLA-4 allo CP inactive
Cc1nn(C)c(C)c1CNC(=O)Nc1ccc(Cl)cc1	none (no result: Pemphigus Ab inh)
CCn1cc(C(=O)OCc2cccc(Br)c2)c(=O)c2ccc(C)nc21	VLA-4 inh 53.6 | VLA-4 allo CP inactive
Cc1ccc2c(c1)/C(=C/c1ccccc1)C(=O)N2	none
CC(=O)Nc1ccc(S(=O)(=O)Nc2nc3ccccc3nc2Cl)cc1	none | VLA-4 allo CP inactive
O=C(COc1ccc(/C=N/NC(=O)c2cc3ccccc3o2)cc1Cl)Nc1ccccc1	VLA-4 inh 78 | VLA-4 allo CP 61
S=C(Nc1ccccc1)Nc1nc2ccccc2n1CCOc1ccc(Br)cc1	none
COc1cc(/C=N/NC(=O)c2ccccc2O)ccc1OCC(=O)Nc1ccccc1	none
CCOc1ccccc1NC(=O)NCc1ccccc1	VLA-4 inh 50 | VLA-4 allo CP inactive
O=C(O)c1cccc(-n2cccc2/C=C2/NC(=O)N(c3cccc(Cl)c3)C2=O)c1	none
CCNC(=S)Nc1cc(OCC)c(N2CCOCC2)cc1OCC	none | VLA-4 allo CP inactive
COCCN(CCOC)C(=O)c1sc2nc(-c3ccccc3)cn2c1C	none (no result: Pemphigus Ab inh)
CC(C)(C)N(NC(=O)OCc1ccccc1)C(=O)c1ccccc1Cl	none
COc1ccc2c(c1)C1(Nc3ccccc3-c3nc4ccccc4n31)C(=O)N2 (stereo unspecified)	none
COC(=O)c1ccc(NC(=O)c2sc3nc(-c4ccccc4)cn3c2C)cc1	VLA-4 inh 52 | VLA-4 allo CP inactive
NC(=O)NS(=O)(=O)Oc1ccccc1	VLA-4 inh 50 | VLA-4 allo CP inactive
COc1cc(C(=O)OCC(=O)NC2CCCCC2)cc(OC)c1OC	none (no result: AI-2 QS modul) | VLA-4 allo CP inactive
COCc1cc(C)nc(SCc2ccc(Br)cc2)c1C#N	none
COc1ccc(C)cc1S(=O)(=O)Nc1cccc(C)c1	none | VLA-4 allo CP inactive
CCOC(=O)Cn1cnc2c(nnn2-c2cccc(OC)c2)c1=O	none | VLA-4 allo CP inactive
Cc1cc(=O)oc2c3c(cc(OCC(=O)N[C@@H](Cc4ccccc4)C(=O)O)c12)OC(C)(C)CC3	VLA-4 inh 50 | VLA-4 allo CP inactive
C1CN(CCN2CCOCC2)CCN1	none
CCN(CC)C(=O)C1=C(C)N(CCCOC)C(=O)C(CC(=O)NCc2ccco2)C1 (stereo unspecified)	none (no result: NTR1 agonist, AI-2 QS modul, VLA-4 inh)
CCOc1ccc(C(CC(=O)O)NC(=O)Cc2ccc(Cl)cc2)cc1 (stereo unspecified)	none
Cc1nc2ccc(NC(=O)c3ccc(C)c(S(=O)(=O)N4CCOCC4)c3)cc2s1	none (no result: AI-2 QS modul)
COc1cc(/C=N/Nc2ncc(C(F)(F)F)cc2Cl)cc(OC)c1OC	none | VLA-4 allo CP inactive
Cc1ccn(CCC(=O)Nc2ccc3c(c2)OCO3)n1	none
